Laboratory results as given in PubChem BioAssay AID624330 (Southern Research Specialized Biocontainment Screening …, 2012).
In all, about 340,000 compounds went through this assay and about 2,100 (0.62%) were called active.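 The calls were made as follows: active = first-screen hits whose inhibition reached a set limit at any dose in the follow-up dose series; inconclusive = inhibition above the set first-screen limit but never retested; inactive = the rest.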 A selection follows. Measured potencies and affinities stand elsewhere.

Each compound was assayed against Rac GTPase-activating protein 1 (Homo sapiens) (UniProt Q9H0H5) (assay: MgcRacGAP GTPase-activating activity inhibitors, confirmation, biochemical, ADP Hunter fluorescence, primary and confirmatory (AID 624330;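 also: fluorescence reports GDP produced by GAP-driven GTP hydrolysis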)). Conditions: MgcRacGAP-stimulated Rac1 GTP hydrolysis, at 30 µM, active compounds read high, GST-tagged Rac1 F28L mutant substrate.
Sequence of Rac GTPase-activating protein 1 (Homo sapiens) (Q9H0H5 whole entry, looked up): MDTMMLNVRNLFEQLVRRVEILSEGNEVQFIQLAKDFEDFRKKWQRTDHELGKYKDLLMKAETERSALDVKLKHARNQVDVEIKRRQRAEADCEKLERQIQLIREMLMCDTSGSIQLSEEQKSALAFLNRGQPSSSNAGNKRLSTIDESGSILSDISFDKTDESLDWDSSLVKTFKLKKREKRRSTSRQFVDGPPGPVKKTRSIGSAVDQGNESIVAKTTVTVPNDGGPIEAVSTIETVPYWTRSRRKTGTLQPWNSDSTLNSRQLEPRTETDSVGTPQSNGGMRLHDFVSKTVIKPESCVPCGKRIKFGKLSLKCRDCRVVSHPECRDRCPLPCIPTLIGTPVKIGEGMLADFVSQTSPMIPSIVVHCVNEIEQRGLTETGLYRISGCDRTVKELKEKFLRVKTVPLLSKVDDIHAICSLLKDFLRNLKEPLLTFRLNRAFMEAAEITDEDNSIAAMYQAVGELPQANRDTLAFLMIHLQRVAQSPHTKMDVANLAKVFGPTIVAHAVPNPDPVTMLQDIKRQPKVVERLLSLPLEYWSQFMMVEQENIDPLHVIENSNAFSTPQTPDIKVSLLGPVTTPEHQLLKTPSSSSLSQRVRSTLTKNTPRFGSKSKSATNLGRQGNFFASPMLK

inhibition, inactive:
Cc1cccc(C(=O)NCC(=O)NNC(=O)c2ccccc2O)c1 2.8%, Cc1ccc(NC(=O)c2cc(N3C(=O)CCC3=O)ccc2N2CCCCC2)cc1 5.7%, CCN(CC)c1ccc(N=Cc2ccc([N+](=O)[O-])o2)cc1 25.9%, CCN(CC)c1ccc(N=Cc2ccc(N(CC)CC)cc2O)cc1 6.98%, Oc1[nH]c2ccccc2c1C=Nc1ccccc1 11.5%, COc1ccc(N=Cc2c(O)[nH]c3ccccc23)cc1 9.26%, CC1(C)CC(=O)C=C(NCCN2CCN(C(=S)NC3CCCCC3)CC2)C1 -3.74%, CN(Cc1ccccc1)S(=O)(=O)c1ccc(Cl)nc1 11.5%, CCOC(=O)c1ccccc1NC(=O)COC(=O)CCNS(=O)(=O)c1cccs1 3.03%, COc1ccc(NC(=O)NNC(=O)C(C)Oc2ccc3ccccc3c2)cc1 (configuration not stated) 3.58%, S=C(NCCc1ccccc1)Nc1ccc(Nc2ccccc2)cc1 26.5%, Cc1ccc(Nc2ccccc2)cc1 6.69%, O=C(Nc1ccc(Nc2ccccc2)cc1)c1c(F)c(F)c(F)c(F)c1F -3.02%, O=C(Nc1ccc(Nc2ccccc2)cc1)C(Cl)(Cl)Cl 12.3%, Cc1ccc(C)c(OCCC(=O)OCC(=O)Nc2cc(S(=O)(=O)N3CCCCC3)ccc2C)c1 0.95%, CC1CCN(C(=O)c2ccc(NS(=O)(=O)c3ccc4[nH]c(=O)[nH]c4c3)cc2)CC1 8.71%, CN(CC(=O)O/N=C(\N)c1ccc([N+](=O)[O-])cc1)S(=O)(=O)c1ccccc1 -3.85%, O=C(/C=C/C(Cl)(Cl)Cl)Nc1ccc(Cl)cc1 9.68%, CC1=NN(c2ccccc2)C(=O)C1C=Nc1ccccc1O (configuration not stated) 14.8%, CC1=NN(c2ccccc2)C(=O)C1C(=O)c1ccccc1 (configuration not stated) 12.2%, O=C(NC1(C(F)(F)F)C(=O)Nc2c1c(=O)[nH]c(=O)n2Cc1ccccc1)c1ccco1 (configuration not stated) 6.82%, OCCCN1CCN(CCCOc2ccccc2-c2ccccc2)CC1 5.09%, CCN1CCN(CCOc2ccccc2-c2ccccc2)CC1 7.05%, c1ccc(-c2ccccc2OCCCN2CCOCC2)cc1 27.2%, CC1CN(CCOc2ccccc2-c2ccccc2)CC(C)O1 (configuration not stated) 18%, OCCN1CCN(CCOc2ccccc2-c2ccccc2)CC1 -0.13%, CCOc1ccccc1OCCOCCN1CC(C)OC(C)C1 (configuration not stated) 17.3%, c1ccc(-c2ccccc2OCCOCCN2CCNCC2)cc1 31.8%, c1ccc(-c2ccccc2OCCOCCN2CCCCC2)cc1 17.9%, Cc1ccc(C(=O)COC(=O)c2cnccn2)cc1 -2.3%, O=C(C1CCCN(S(=O)(=O)c2ccc(Cl)cc2)C1)N(Cc1cccs1)C1CC1 (configuration not stated) 6.33%, CCn1c(SCC(=O)Nc2cc(C)on2)nnc1-c1ccc(OC)cc1 -3.69%, OC(CNCc1cccs1)c1ccccc1 (configuration not stated) 8.64%, COc1cccc(CN2CCN(S(=O)(=O)c3ccc(Cl)s3)CC2)c1 -1.96%, CCOc1ccc(/C=N/n2cc(-c3ccccc3)[nH]c2=S)cc1 7.02%, CCOC(=O)C1(C(=O)OCC)NC(=O)CC1CC(C)C (configuration not stated) 0.34%, COc1ccc(NC(=S)NCCc2ccc(F)cc2)c(OC)c1 5.59%, C/C=C/c1ccc(OCCCCN2CCC(C)CC2)c(OC)c1 17.4%, CC1CN(C(=O)CCCN2C(=O)c3ccccc3C2=O)CC(C)O1 (configuration not stated) -0.39%, Cc1ccccc1OCCCCCn1ccnc1 2.87%, Fc1ccccc1OCCCCN1CCCCC1 24.8%, Clc1ccccc1OCCCCn1ccnc1 -1.42%, Fc1ccccc1OCCCCCN1CCCC1 10.2%, CC1CN(CN2C(=O)c3ccccc3C2=O)CC(C)O1 (configuration not stated) -0.88%, C/C=C/c1ccc(OCCCCOc2ccc(OC)cc2)c(OC)c1 8.38%, CCn1c2ccccc2c2cc(NC(=O)COC(=O)c3cc(S(N)(=O)=O)c(Cl)cc3Cl)ccc21 11.3%, O=C(Nc1nnc(C2CC2)s1)C1Cc2ccccc2CN1C(=O)c1ccco1 (configuration not stated) 6.66%, c1cn(CCCNc2ncnc3nc[nH]c23)cn1 8.22%, CCCNC(=O)CNC(=S)N(Cc1ccccc1F)C1CCCCC1 8.76%, CCCN(CC(=O)Nc1ccc(F)c(F)c1F)C(=O)Cn1c(=O)cnc2ccccc21 5.6%, O=C(OCC(=O)N1CCc2ccccc2C1)c1c(F)cccc1Cl 4.76%, O=C1CN(C(=O)COC(=O)c2ccc(N3CCCCCC3)c([N+](=O)[O-])c2)c2ccccc2N1 13.5%, COc1ccc(NC(=O)CN(C)C(=O)Cn2c(=O)oc3ccccc32)cc1 3.28%, CCOc1cc(/C=C2\CCn3c2nc2cc(Cl)ccc2c3=O)ccc1O 15.1%, CCOc1cc(/C=C2\CCCC(C(=O)C(F)(F)F)=C2O)ccc1O 25.9%, COc1ccc(/C=C2\CC/C(=C\c3ccc(OC)c(OC)c3)C2=O)cc1OC 4.49%, CCN1C/C(=C/c2ccc(OC)c(O)c2)C(=O)/C(=C/c2ccc(OC)c(O)c2)C1 8.1%, COc1cc(/C=C2/C(=O)CNC2=O)ccc1O 28.6%, COc1cc(/C=C2/CC/C(=C/c3ccc(O)c(OC)c3)C2=O)ccc1O 22%, COc1ccc(/C=C2\CN(Cc3ccccc3)C/C(=C\c3ccc(OC)c(O)c3)C2=O)cc1O 7.6%, CCOc1cc(/C=C2/C(=O)ON=C2C)ccc1O 21.6%, O=C(CSc1nnc(NC(=O)c2ccccc2F)s1)NC1CC1 2.69%, NNC(=O)c1ncoc1-c1ccc(Cl)cc1 5.93%, C=CCN1CC2CC3(COc4cc(C)cc(C)c4)C=CC2(O3)C1=O (configuration not stated) 14.1%, Cc1ccc(C(=O)OCC(=O)Nc2ccc(F)c(Cl)c2)o1 5.92%, COc1ccc(CNC(=O)C[C@H]2C[C@H](C(=O)N3CCOCC3)[C@@]3(C)c4[nH]c5cc(-c6ccco6)ccc5c4CCN3C2=O)cc1OC 15.1%, O=C(C=Cc1ccccn1)c1ccccc1 3.53%, CCO[C@@H]1OC(C(=O)N2CCOCC2)=C[C@H](c2ccc(Br)cc2)[C@H]1CCCO 9.4%, CC(C)CCNC(=O)C(c1ccncc1)N(C(=O)Cn1nnc(-c2ccc(F)cc2)n1)c1ccccc1F (configuration not stated) 2.28%, CSc1ccccc1NC(=O)CSc1n[nH]c(C)c1[N+](=O)[O-] 8.49%, Nc1nonc1-n1nnc(C(=O)N/N=C/c2ccc(OCc3ccccc3F)cc2)c1CN1CCCCC1 -2.32%, CN1C(=O)/C(=C/c2ccc(O)c([N+](=O)[O-])c2)N(C)C1=S 12.6%, COc1cc(/C=C2/C(=O)N(C)C(=S)N2C)ccc1OCc1cccc(F)c1 8.12%, CCc1cc(=O)oc2c(C)c(OCC(=O)NCCCn3ccnc3)ccc12 5.6%, O=C(C[C@@H]1C[C@@H]2c3cc(NS(=O)(=O)c4ccc(F)cc4)ccc3O[C@@H]2[C@@H](CO)O1)NC1CCCCC1 7.42%, O=C(NCc1cccs1)c1nc2ncccn2n1 10.9%, CSc1cccc(NC(=S)N(CCC(C)C)C2CCN(C(C)C)CC2)c1 1.15%, COc1ccccc1-c1ccc(Nc2ccc(C(=O)N3CCOCC3)cc2)nn1 2.87%, CC(=O)c1ccc(Nc2ccc(-c3ccccc3C)nn2)cc1 2.32%, O=C(NCc1ccncc1)C(=O)N/N=C/c1cccnc1 -4.63%, Cc1ccc(O)c(CN(C)Cc2cc(C)ccc2O)c1 -9.02%, O=P(Cc1ccccc1O)(c1ccccc1)c1ccccc1 3.4%, COc1ccc(S(=O)(=O)NC(C)C(=O)Nc2cccc(C(C)=O)c2)cc1 (configuration not stated) 8.82%, CCN(CC)CCn1c2ccccc2c2nc3ccccc3nc21 11.3%, CCc1cc2c(=O)c(-c3nc4ccccc4n3C)c(C)oc2c(CN(CC)CC)c1O 8.27%, O=C(c1cccnc1)N1CCN(S(=O)(=O)c2ccc(S(=O)(=O)N3CCCC3)cc2)CC1 2.14%, CCc1ccc(N(CC(=O)Nc2ccc(OC)cc2OC)S(C)(=O)=O)cc1 6.83%, Cc1cc(N2C(=O)C3C4CCC(C4)C3C2=O)no1 (configuration not stated) -3.98%, O=C(CCCc1cccs1)N1CCN(S(=O)(=O)c2ccccc2Br)CC1 8.03%, CC(=O)NC(NC(=S)Nc1ccc(N=Nc2ccccc2)cc1)C(Cl)(Cl)Cl (configuration not stated) 7.33%, COC(=O)c1ccc(OC(=O)C2CC(=O)N(c3cccc(C)c3)C2)cc1 (configuration not stated) -2.41%, COc1ccc(N2CC(C(=O)OCC(=O)c3ccc(C)cc3)CC2=O)cc1 (configuration not stated) -1.09%, COc1cccc(N2CC(NC(=O)c3ccc4ccccc4c3)CC2=O)c1 (configuration not stated) 6.5%, COC(=O)C1CC(=O)N(c2ccc(C)cc2)C1 (configuration not stated) 1.9%, O=C(COC(=O)c1ccccc1Cl)NCc1ccco1 6.58%, CC(C)=CCN1CCN(CCCn2cccn2)CC1CCO (configuration not stated) 0.56%, CC(=O)Nc1ccc(S(=O)(=O)Nc2nccc(/C=C/c3ccc(Cl)cc3)n2)cc1 -0.65%
